According to article PMC7862700, “An all-to-all approach to the identification of sequence-specific readers for epigenetic DNA modifications on cytosine”:

Legend:
Assay in all cases: DAPPL (digital affinity profiling via proximity ligation, sequencing); 10 mM Tris-HCl pH 7.5, 50 mM NaCl, 1 mM DTT, 4% glycerol, room temperature, 30 min; GST-TFs on glutathione beads, 16-mer random dsDNA library, 0.1% formaldehyde crosslink after washing; high values mean tight binding
FLI1 = target: T1, FLI1 (Homo sapiens, UniProt Q01543 1-452); settings: protein: recombinant; tags: N-terminal GST; dsDNA, one strand shown
T1 sequence: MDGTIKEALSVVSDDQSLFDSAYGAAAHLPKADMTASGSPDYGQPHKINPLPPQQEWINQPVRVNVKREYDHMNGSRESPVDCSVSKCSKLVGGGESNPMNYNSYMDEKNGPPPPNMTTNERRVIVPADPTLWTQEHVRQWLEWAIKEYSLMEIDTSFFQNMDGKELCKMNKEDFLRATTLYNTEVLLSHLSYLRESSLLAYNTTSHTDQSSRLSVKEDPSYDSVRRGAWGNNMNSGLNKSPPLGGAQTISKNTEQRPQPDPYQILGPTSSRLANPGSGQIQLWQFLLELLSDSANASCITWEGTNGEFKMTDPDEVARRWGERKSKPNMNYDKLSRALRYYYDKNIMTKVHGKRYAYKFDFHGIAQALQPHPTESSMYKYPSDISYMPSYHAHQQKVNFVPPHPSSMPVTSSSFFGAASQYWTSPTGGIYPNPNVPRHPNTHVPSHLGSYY
Outline: (§1)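 Human transcription factors fused to GST were expressed in yeast, captured on glutathione beads, given DNA barcodes and pooled with a GST-only negative control. Pools were incubated with 200 nmole of a 16-mer random double-stranded DNA library in Tris/NaCl/DTT/glycerol buffer at room temperature for 30 min. They were then washed, crosslinked with 0.1% formaldehyde, proximity-ligated (BsaI/T4 ligase, 1 h, 37 °C), PCR-amplified and sequenced on an Illumina NextSeq500. Binding signal is each 6-mer's read frequency for a factor divided by its frequency for the GST control.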

ELK1 = target: T2, ELK1 (Homo sapiens, UniProt P19419 1-428); settings: protein: recombinant; tags: N-terminal GST; dsDNA, one strand shown
T2 sequence: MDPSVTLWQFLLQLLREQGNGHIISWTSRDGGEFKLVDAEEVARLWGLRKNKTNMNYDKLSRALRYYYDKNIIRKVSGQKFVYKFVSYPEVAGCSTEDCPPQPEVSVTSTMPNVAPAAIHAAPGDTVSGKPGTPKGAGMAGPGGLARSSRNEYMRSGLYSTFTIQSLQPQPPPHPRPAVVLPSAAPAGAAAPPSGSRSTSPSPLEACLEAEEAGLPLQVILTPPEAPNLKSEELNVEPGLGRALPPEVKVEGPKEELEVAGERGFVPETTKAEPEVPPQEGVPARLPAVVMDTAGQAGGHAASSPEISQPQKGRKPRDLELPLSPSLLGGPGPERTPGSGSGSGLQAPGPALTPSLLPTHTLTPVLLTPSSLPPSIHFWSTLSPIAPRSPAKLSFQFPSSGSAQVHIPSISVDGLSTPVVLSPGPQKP
Outline: as §1

GABPA = target: T3, GABPA (Homo sapiens, UniProt Q06546 1-454); settings: protein: recombinant; tags: N-terminal GST; dsDNA, one strand shown
T3 sequence: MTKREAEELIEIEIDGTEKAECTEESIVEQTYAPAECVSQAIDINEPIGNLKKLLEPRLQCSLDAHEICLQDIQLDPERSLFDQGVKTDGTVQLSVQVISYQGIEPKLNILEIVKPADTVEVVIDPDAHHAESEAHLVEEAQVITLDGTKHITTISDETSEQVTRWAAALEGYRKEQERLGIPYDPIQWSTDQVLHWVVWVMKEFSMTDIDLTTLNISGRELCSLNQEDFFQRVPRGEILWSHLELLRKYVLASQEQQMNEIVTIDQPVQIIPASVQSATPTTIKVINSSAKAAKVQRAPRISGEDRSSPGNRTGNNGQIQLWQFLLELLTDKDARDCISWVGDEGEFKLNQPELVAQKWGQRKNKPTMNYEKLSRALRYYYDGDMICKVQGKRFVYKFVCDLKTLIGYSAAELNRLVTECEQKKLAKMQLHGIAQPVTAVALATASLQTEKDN
Outline: as §1

ERG = target: T4, ERG (Homo sapiens, UniProt P11308 1-479); settings: protein: recombinant; tags: N-terminal GST; dsDNA, one strand shown
T4 sequence: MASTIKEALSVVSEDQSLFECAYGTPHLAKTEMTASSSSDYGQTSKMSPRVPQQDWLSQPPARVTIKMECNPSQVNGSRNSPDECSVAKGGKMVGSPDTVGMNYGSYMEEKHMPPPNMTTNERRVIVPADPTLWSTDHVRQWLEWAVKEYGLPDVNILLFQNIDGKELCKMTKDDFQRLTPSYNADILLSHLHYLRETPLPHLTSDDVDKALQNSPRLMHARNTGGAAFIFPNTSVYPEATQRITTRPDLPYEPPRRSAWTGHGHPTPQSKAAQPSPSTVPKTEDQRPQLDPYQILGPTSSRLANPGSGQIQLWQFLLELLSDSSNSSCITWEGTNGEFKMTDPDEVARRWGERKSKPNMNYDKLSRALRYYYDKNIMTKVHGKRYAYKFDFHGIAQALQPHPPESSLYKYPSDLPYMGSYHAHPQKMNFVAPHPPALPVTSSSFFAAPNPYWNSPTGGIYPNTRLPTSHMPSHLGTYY
Outline: as §1

ELF1 = ELF1 (Homo sapiens, UniProt P32519 1-619); settings: protein: recombinant; tags: N-terminal GST; dsDNA, one strand shown
Outline: as §1

EHF = target: T5, EHF (Homo sapiens, UniProt Q9NZC4 1-300); settings: protein: recombinant; tags: N-terminal GST; dsDNA, one strand shown
T5 sequence: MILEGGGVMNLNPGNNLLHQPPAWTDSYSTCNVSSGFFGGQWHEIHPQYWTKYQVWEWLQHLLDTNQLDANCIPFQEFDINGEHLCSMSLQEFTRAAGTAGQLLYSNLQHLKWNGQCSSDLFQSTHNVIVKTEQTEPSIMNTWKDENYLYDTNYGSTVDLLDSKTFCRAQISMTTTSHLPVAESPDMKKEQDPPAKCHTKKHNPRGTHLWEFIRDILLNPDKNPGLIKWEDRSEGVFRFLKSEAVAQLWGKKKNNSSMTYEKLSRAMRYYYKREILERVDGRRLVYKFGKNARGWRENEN
Outline: as §1

SPI1 = SPI1 (Homo sapiens, UniProt P17947 1-270); settings: protein: recombinant; tags: N-terminal GST; dsDNA, one strand shown
Outline: as §1

SPIB = SPIB (Homo sapiens, UniProt Q01892 1-262); settings: protein: recombinant; tags: N-terminal GST; dsDNA, one strand shown
Outline: as §1

ELK3 = target: T6, ELK3 (Homo sapiens, UniProt P41970 1-407); settings: protein: recombinant; tags: N-terminal GST; dsDNA, one strand shown
T6 sequence: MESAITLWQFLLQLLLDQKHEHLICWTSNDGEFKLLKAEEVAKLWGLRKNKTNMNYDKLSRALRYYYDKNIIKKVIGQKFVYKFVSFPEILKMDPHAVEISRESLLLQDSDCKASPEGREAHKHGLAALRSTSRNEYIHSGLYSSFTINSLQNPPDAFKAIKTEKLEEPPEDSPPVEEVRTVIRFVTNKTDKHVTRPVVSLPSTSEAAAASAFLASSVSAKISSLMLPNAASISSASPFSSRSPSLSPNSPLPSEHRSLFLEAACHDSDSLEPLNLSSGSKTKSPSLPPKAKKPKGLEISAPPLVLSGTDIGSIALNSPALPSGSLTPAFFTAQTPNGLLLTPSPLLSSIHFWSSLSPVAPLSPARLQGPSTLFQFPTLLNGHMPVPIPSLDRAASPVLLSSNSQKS
Outline: as §1

FEV = target: T7, FEV (Homo sapiens, UniProt Q99581 1-238); settings: protein: recombinant; tags: N-terminal GST; dsDNA, one strand shown
T7 sequence: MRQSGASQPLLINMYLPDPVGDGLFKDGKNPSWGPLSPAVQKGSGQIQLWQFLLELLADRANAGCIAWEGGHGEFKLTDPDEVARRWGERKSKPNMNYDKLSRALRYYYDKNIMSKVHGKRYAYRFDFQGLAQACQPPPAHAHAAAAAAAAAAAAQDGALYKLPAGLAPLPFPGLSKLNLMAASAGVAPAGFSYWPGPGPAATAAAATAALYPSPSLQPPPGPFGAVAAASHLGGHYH
Outline: as §1

ETV5 = ETV5 (Homo sapiens, UniProt P41161 1-510); settings: protein: recombinant; tags: N-terminal GST; dsDNA, one strand shown
Outline: as §1

HSF1 = HSF1 (Homo sapiens, UniProt Q00613 1-529); settings: protein: recombinant; tags: N-terminal GST; chain copies: 3; dsDNA, one strand shown
Outline: as §1

SPIC = target: T8, SPIC (Homo sapiens, UniProt Q8N5J4 1-248); settings: protein: recombinant; tags: N-terminal GST; dsDNA, one strand shown
T8 sequence: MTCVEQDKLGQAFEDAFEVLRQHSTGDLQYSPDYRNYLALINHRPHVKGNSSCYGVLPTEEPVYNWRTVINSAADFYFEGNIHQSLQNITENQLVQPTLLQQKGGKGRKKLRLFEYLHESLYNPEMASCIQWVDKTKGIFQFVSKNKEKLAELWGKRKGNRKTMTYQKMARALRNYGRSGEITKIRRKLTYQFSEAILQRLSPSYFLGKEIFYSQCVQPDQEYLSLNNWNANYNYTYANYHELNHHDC
Outline: as §1

ELF4 = ELF4 (Homo sapiens, UniProt Q99607 1-663); settings: protein: recombinant; tags: N-terminal GST; dsDNA, one strand shown
Outline: as §1

ELK4 = target: T9, ELK4 (Homo sapiens, UniProt P28324-2 1-405); settings: protein: recombinant; tags: N-terminal GST; dsDNA, one strand shown
T9 sequence: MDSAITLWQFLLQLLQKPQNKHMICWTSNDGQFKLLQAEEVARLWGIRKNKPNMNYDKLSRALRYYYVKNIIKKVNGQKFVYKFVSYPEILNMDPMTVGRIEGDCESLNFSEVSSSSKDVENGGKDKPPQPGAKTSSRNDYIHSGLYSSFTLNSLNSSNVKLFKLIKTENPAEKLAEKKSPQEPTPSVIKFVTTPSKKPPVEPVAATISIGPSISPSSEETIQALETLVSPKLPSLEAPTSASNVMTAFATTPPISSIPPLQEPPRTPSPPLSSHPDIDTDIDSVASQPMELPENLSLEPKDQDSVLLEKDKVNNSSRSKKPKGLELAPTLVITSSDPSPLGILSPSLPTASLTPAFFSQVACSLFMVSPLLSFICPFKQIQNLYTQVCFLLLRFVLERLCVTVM
Outline: as §1

ETV2 = target: T10, ETV2 (Homo sapiens, UniProt O00321 1-342); settings: protein: recombinant; tags: N-terminal GST; dsDNA, one strand shown
T10 sequence: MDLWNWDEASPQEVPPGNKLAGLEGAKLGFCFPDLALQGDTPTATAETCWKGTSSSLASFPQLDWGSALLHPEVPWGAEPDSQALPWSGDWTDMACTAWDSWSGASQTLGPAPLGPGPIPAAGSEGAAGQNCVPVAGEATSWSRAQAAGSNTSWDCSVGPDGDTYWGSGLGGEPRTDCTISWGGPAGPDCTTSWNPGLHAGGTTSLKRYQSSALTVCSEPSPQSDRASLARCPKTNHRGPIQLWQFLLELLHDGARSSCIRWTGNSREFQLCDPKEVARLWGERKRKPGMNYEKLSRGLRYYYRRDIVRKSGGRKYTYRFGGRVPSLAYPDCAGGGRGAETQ
Outline: as §1

ELF3 = target: T11, ELF3 (Homo sapiens, UniProt P78545 1-371); settings: protein: recombinant; tags: N-terminal GST; dsDNA, one strand shown
T11 sequence: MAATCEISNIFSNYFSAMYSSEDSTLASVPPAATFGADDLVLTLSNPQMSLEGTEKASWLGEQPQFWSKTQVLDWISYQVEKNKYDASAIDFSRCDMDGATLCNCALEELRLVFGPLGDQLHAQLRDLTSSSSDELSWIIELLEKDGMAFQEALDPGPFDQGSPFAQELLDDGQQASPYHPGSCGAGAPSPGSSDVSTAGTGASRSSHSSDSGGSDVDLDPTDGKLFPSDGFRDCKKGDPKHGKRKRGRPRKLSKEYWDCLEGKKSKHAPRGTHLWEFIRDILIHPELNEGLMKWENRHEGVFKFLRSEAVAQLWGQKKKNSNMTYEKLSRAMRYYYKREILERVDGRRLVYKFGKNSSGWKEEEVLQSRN
Outline: as §1

CRX = CRX (Homo sapiens, UniProt O43186 1-299); settings: protein: recombinant; tags: N-terminal GST; dsDNA, one strand shown
Outline: as §1

ETV1 = ETV1 (Homo sapiens, UniProt P50549 1-477); settings: protein: recombinant; tags: N-terminal GST; dsDNA, one strand shown
Outline: as §1

Sequence of SPIB (Q01892 whole entry): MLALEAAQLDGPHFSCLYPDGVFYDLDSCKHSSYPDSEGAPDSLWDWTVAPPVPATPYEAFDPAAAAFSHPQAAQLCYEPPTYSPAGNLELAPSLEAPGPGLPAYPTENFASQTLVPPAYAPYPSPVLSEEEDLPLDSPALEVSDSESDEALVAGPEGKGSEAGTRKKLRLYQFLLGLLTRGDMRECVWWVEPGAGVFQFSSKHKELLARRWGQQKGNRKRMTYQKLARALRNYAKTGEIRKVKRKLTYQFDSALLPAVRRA
Sequence of ELF1 (P32519 whole entry): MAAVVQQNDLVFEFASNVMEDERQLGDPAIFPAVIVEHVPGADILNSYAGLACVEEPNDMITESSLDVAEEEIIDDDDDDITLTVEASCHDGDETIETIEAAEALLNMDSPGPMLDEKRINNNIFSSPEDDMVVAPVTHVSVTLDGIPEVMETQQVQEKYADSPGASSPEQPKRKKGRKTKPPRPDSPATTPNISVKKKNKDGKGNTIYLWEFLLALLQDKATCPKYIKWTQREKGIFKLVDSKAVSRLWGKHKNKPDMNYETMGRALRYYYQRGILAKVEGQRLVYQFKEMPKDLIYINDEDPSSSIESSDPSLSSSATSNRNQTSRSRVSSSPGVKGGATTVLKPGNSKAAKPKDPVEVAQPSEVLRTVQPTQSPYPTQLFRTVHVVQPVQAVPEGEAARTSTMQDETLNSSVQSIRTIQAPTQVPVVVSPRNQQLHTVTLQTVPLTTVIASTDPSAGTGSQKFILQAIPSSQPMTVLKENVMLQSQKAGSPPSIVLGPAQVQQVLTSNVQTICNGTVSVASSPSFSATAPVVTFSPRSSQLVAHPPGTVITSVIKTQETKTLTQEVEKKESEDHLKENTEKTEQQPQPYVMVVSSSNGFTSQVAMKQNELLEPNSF
Sequence of HSF1 (Q00613 whole entry): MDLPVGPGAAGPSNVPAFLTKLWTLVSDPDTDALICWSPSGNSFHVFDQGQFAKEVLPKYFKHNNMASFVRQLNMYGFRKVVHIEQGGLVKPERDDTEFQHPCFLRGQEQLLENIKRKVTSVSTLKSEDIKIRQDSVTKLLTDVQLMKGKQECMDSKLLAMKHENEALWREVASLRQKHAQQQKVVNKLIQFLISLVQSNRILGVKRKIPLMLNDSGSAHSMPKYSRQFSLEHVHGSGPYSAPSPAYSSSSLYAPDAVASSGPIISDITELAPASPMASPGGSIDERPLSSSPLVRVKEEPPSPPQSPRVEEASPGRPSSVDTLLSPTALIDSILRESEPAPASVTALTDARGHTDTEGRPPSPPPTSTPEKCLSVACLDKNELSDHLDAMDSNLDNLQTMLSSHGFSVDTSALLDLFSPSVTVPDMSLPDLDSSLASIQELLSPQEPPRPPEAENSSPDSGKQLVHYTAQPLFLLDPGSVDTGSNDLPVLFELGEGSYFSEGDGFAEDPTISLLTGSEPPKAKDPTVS
Sequence of ELF4 (Q99607 whole entry): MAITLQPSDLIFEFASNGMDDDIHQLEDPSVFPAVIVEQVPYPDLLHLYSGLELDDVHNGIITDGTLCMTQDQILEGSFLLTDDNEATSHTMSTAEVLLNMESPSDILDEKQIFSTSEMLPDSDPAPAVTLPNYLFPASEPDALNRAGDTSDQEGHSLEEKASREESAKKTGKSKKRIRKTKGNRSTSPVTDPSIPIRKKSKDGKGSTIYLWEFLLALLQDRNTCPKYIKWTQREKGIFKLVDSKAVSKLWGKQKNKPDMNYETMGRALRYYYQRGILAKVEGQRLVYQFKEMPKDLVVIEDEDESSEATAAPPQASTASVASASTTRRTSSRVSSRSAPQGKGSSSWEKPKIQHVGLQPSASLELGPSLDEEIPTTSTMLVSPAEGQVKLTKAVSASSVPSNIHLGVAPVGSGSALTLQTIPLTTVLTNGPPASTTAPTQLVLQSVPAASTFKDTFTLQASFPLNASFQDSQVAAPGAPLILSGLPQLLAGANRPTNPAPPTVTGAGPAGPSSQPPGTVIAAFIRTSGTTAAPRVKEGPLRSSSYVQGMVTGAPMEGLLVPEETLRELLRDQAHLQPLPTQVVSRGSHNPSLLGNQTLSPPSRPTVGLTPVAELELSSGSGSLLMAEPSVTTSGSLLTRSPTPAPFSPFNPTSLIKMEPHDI
Sequence of CRX (O43186 whole entry): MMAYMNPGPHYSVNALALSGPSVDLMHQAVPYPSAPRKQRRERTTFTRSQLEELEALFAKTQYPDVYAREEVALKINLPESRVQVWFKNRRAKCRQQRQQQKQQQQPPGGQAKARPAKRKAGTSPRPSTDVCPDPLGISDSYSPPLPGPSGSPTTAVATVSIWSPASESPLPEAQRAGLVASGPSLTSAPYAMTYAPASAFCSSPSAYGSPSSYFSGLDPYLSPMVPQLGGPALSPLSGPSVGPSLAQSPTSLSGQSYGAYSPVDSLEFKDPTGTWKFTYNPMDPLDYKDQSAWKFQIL
Sequence of ETV1 (P50549 whole entry): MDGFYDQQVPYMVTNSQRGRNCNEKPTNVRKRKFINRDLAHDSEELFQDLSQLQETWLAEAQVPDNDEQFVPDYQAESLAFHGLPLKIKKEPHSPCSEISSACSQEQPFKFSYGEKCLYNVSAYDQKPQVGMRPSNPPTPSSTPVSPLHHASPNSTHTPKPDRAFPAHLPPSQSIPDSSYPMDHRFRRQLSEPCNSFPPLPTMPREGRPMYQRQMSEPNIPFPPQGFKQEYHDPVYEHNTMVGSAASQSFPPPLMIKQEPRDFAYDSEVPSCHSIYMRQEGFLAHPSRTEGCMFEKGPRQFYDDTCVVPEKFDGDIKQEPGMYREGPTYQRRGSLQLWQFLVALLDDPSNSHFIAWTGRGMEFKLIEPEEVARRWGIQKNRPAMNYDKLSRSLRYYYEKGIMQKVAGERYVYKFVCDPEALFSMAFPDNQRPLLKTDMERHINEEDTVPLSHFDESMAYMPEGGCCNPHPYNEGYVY
Sequence of ETV5 (P41161 whole entry): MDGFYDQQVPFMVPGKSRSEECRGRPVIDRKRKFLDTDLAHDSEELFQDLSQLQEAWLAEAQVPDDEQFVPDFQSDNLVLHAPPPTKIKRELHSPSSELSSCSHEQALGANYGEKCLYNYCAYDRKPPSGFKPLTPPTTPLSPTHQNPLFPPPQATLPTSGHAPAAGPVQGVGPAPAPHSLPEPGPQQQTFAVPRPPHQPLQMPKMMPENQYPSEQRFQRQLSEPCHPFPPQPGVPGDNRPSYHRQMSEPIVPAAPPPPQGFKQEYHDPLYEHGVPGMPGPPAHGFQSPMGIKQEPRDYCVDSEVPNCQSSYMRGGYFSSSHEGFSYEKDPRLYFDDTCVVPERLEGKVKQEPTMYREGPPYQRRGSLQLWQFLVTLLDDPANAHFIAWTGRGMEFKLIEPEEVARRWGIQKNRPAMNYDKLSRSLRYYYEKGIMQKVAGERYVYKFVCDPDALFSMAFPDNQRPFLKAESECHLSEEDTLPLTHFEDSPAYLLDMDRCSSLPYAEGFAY

## TATATT
FLI1
  binding signal: 1.34 fold enrichment (6-mer frequency, TF over GST control)
ELK1
  binding signal: 1.33 fold enrichment (6-mer frequency, TF over GST control)
GABPA
  binding signal: 1.47 fold enrichment (6-mer frequency, TF over GST control)
ERG
  binding signal: 1.41 fold enrichment (6-mer frequency, TF over GST control)
ELF1
  binding signal: 1.47 fold enrichment (6-mer frequency, TF over GST control)
EHF
  binding signal: 1.43 fold enrichment (6-mer frequency, TF over GST control)
SPI1
  binding signal: 1.3 fold enrichment (6-mer frequency, TF over GST control)
SPIB
  binding signal: 1.34 fold enrichment (6-mer frequency, TF over GST control)
ELK3
  binding signal: 1.3 fold enrichment (6-mer frequency, TF over GST control)
FEV
  binding signal: 1.39 fold enrichment (6-mer frequency, TF over GST control)
ETV5
  binding signal: 1.43 fold enrichment (6-mer frequency, TF over GST control)
HSF1
  binding signal: 1.58 fold enrichment (6-mer frequency, TF over GST control)
SPIC
  binding signal: 1.56 fold enrichment (6-mer frequency, TF over GST control)
ELF4
  binding signal: 1.32 fold enrichment (6-mer frequency, TF over GST control)
ELK4
  binding signal: 1.65 fold enrichment (6-mer frequency, TF over GST control)
ETV2
  binding signal: 1.41 fold enrichment (6-mer frequency, TF over GST control)
ELF3
  binding signal: 1.58 fold enrichment (6-mer frequency, TF over GST control)
CRX
  binding signal: 1.93 fold enrichment (6-mer frequency, TF over GST control)
ETV1
  binding signal: 1.44 fold enrichment (6-mer frequency, TF over GST control)
